In PubChem BioAssay (NCATS):
Records with an inconclusive call do not appear. Where a call stands in place of a potency, no number is given. Unmarked numbers belong to inactive results. The source made the active and inactive calls. Calls follow the shape of the dose curve; as a rule, active = well fitted curve in the direction sought with a large enough effect; inconclusive = small, poorly fitted or top-dose-only effect, or another doubt; inactive = no such curve, though single readings can be large; an effect the other way counts as inactive or inconclusive.

Experiments:
[1] = tested on: Zika virus NS2B-NS3 protease (unlinked complex); experiment: Primary screen GU Rhodamine qHTS for Zika virus inhibitors: Unlinked NS2B-NS3 protease assay (AID 1347159); also: nearly all actives have a fitted effect of over 60% in size; also: potency is read from the fitted curve at half-maximal effect
Outline: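 Enzyme 25 nM in Tris-HCl pH 8.0 + 0.01% Tween 20; compounds up to 114 microM, 15 min RT dark; + Rhod110 substrate 1.5 microM; read t0 and 15 min; delta fluorescence → % inhibition → 4-parameter Hill fit.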

[2] = tested on: Zika virus NS2B-NS3 protease (linked construct); experiment: Primary screen NINDS Rhodamine qHTS for Zika virus inhibitors (AID 1347160); also: nearly all actives have a fitted effect of over 55% in size; also: potency is read from the fitted curve at half-maximal effect
Outline: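 Enzyme (25 nM, linked NS2B-NS3) was preincubated 15 min with compound in 10 mM Tris-HCl pH 8.0, 0.01% Tween 20. Rhodamine110 substrate (1.5 microM) was then added and fluorescence read at start and after 15 min.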

[3] = tested on: Zika virus NS2B-NS3 protease; experiment: Primary screen GU AMC qHTS for Zika virus inhibitors (AID 1347154); also: nearly all actives have a fitted effect of over 70% in size; also: potency is read from the fitted curve at half-maximal effect
Outline: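 Unlinked Zika NS2B hydrophilic domain–NS3 protease complex at 25 nM in 10 mM Tris-HCl pH 8.0, 0.01% Tween 20, with an AMC peptide substrate. Fluorescence change (340/450 nm) over 15 min at room temperature, normalized to controls, fitted to 4-parameter Hill.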

[4] = Confirmatory screen GU Rhodamine qHTS for Zika virus inhibitors qHTS (AID 1347157); also: nearly all actives have a fitted effect of over 70% in size; also: potency is read from the fitted curve at half-maximal effect
Outline: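 Compounds, tested up to 114 microM, were incubated for 15 minutes with 25 nM unlinked NS2B-NS3 protease at pH 8.0. Cleavage of 1.5 microM Rhodamine110 substrate was then followed by fluorescence for 15 minutes.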

[5] = tested on: Zika virus NS2B-NS3 protease (linked); experiment: 384 well plate NINDS AMC confirmatory qHTS for Zika virus inhibitors (AID 1347163);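 also: linked protease at 5 30 or 60 nM final depending on run; fluorescence of AMC released from Ac-VKTGKR-AMC peptide cleaved by the protease; top concentration of the series differs between compounds; nearly all actives have a fitted effect of over 50% in size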
Outline: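 Enzyme (5, 30 or 60 nM final) first met test compounds for ~15 min. The AMC-tagged peptide Ac-VKTGKR-AMC followed at 30 microM. Fluorescence was then recorded at 25 min and scaled against no-enzyme and no-inhibitor wells.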

[6] = tested on: Zika virus NS2B-NS3 protease (linked construct); experiment: 384 well plate NINDS Rhodamine confirmatory qHTS for Zika virus inhibitors (AID 1347164);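 also: fluorescence from protease cleavage of Ac-LKRR-rhodamine 110 substrate; potency is read from the fitted curve at half-maximal effect; nearly all actives have a fitted effect of over 65% in size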
Outline: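 Linked protease at a final 5 nM, 30 nM or 60 nM was preincubated ~15 min with compounds, then given 10 microM Ac-LKRR-Rhodamine 110. Fluorescence (ex 485/em 538 nm) after 25 min in the dark at room temperature.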

[7] = Tertiary RLuc qRT-PCR qHTS assay for Zika virus inhibitors (AID 1347169); also: potency is read from the fitted curve at half-maximal effect; nearly all actives have a fitted effect of over 55% in size
Outline: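 Vero cells (1,000 per well) plated overnight at 37 degrees C, treated with compound in DMSO, then infected with recombinant ZIKV-RLuc (Cambodian) at MOI 1-2 for 48-72 hrs. Live-cell Renilla luciferase substrate added; luminescence read after 1-1.5 hrs.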

[8] = qHTS to identify inhibitors of the type 1 interferon - major histocompatibility complex class I in skeletal muscle: primary screen against the NCATS Pharmaceutical Collection (AID 1347407);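 also: luminescence of HiBiT knocked into endogenous HLA-B as interferon-induced MHC class I level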
Outline: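 Immortalized human myoblasts (C25cl48) with HiBiT knocked into endogenous HLA-B*08:01 were stimulated with 4 ng/ml IFN-beta and treated with compounds (8-point, 1:5, top 46 uM final) for 24 h at 37 C; HiBiT lytic luminescence read.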

In the case of C=CC(=O)N1CCC[C@@H](n2nc(-c3ccc(Oc4ccccc4)cc3)c3c(N)ncnc32)C1, the Potency [1] is reported as “inactive” and the Potency [2] is reported as “inactive”.

For CC(=O)Nc1sc2c(c1-c1nc3ccccc3s1)CNC2, the Potency [1] was “inactive” and the Potency [2] was “inactive”.

In the case of CS(=O)(=O)c1ccc(-c2cnc(N)c(C(=O)Nc3ccccc3)n2)cc1, the Potency [3] is reported as “inactive”, the Potency [1] is reported as “inactive” and the Potency [2] is reported as “inactive”.

In the case of CCCCCN(CCC12CC3CC(CC(C3)C1)C2)C(=O)NCCCc1ccncc1, the Potency [2] is reported as “inactive”.

For O=C(CCCCCCNC(=O)c1cnc(N(c2ccccc2)c2ccccc2)nc1)NO, the Potency [3] was “inactive” and the Potency [2] was “inactive”.

For O=C(O)Cn1nnc(-c2cc(N3CCC(Oc4cc(F)ccc4Br)CC3)no2)n1, the Potency [4] was 27.8 µM (active), the Potency [1] was 22.4 µM (active) and the Potency [2] was “inactive”. The Potency [5] was “inactive”, the Potency [6] was 79.4 µM (active) and the Potency [7] was 1.17 µM (active).

In the case of CC(=O)SC[C@@H](C)C(=O)N1CCC[C@H]1C(=O)N[C@@H](Cc1ccccc1)C(=O)O, the Potency [3] is reported as “inactive” and the outcome [8] is reported as “inactive”.

In the case of Nc1nccc(Oc2ccc(NC(=O)c3c[nH]cc(-c4ccc(F)cc4)c3=O)cc2F)c1Cl, the Potency [2] is reported as “inactive”.

With CC(C)(O)CCc1ccc(OCc2cc(-c3cccc(OC(F)F)c3)c3ncccc3c2)cc1 the Potency [3] was “inactive” and the Potency [2] was “inactive”.

For COc1cc2c(Oc3ccc4[nH]c(C)cc4c3F)ncnc2cc1OCCCN1CCCC1, the Potency [3] was “inactive”, the Potency [1] was “inactive” and the Potency [2] was “inactive”.

In the case of Nc1ncnc2c1c(-c1cccc(OCc3ccccc3)c1)cn2C1CC(CN2CCCC2)C1 (configuration not stated), the Potency [3] is reported as “inactive”, the Potency [1] is reported as “inactive” and the Potency [2] is reported as “inactive”.

In the case of OCc1ccc(-c2ccc(-c3ccc(CO)s3)o2)s1, the Potency [3] is reported as 26.7 µM (active) and the Potency [2] is reported as “inactive”.

For NC1(Cc2ccc(Cl)cc2)CCN(c2ncnc3[nH]ccc23)CC1, the Potency [3] was “inactive”, the Potency [1] was “inactive” and the Potency [2] was “inactive”.

In the case of C[C@]1(CO)CN(c2cc(C(=O)Nc3ccc4c(c3)-c3c(c(C(N)=O)nn3-c3ccc(F)cc3)CC4)c(Cl)cn2)C[C@@]1(C)CO, the Potency [1] is reported as “inactive” and the Potency [2] is reported as “inactive”.

In the case of Clc1ccc2ncc(-c3cccc(NC4CNC4)n3)n2c1, the Potency [2] is reported as “inactive”.

For CN(C1CCc2c(c3ccccc3n2CC(=O)O)C1)S(=O)(=O)c1ccc(F)cc1 (configuration not stated), the Potency [3] was “inactive” and the Potency [2] was “inactive”.

In the case of COc1cc2c(cc1-c1c(C)noc1C)ncc1[nH]c(=O)n([C@H](C)c3ccccn3)c12, the Potency [4] is reported as “inactive”, the Potency [1] is reported as “inactive” and the Potency [7] is reported as 0.37 µM (active).

With CNC(=O)c1cc(Oc2ccc(NC(=O)Nc3cc(C(C)(C)C)nn3-c3ccc4ncccc4c3)c(F)c2)ccn1 the Potency [3] was “inactive”, the Potency [1] was “inactive” and the Potency [2] was “inactive”.

For CC(=O)c1c(C)c2cnc(Nc3ccc(N4CCNCC4)cn3)nc2n(C2CCCC2)c1=O, the Potency [3] was “inactive”, the activity change, negative = inhibition [1] was 5.34% [at 11.5 µM] and the activity change, negative = inhibition [2] was 8.21% [at 4.91 µM].

With Cc1cc(Nc2cc(CN3CCOCC3)c3nc(C)c(Cc4ccc(Cl)cc4F)n3n2)n[nH]1 the Potency [3] was “inactive”, the Potency [1] was “inactive” and the Potency [2] was “inactive”.

For CC1(O)CC(c2nc(-c3ccc4ccc(-c5ccccc5)nc4c3)c3c(N)nccn23)C1 (configuration not stated), the Potency [3] was “inactive”, the Potency [1] was “inactive” and the Potency [2] was “inactive”.

For Nc1cccc(-c2cc3c(Oc4cccc(O)c4)ncnc3[nH]2)c1, the Potency [1] was “inactive” and the Potency [2] was “inactive”.

For CNc1nccc(-c2cccnc2Oc2cc(C(=O)Nc3cccc(C(F)(F)F)c3)ccc2C)n1, the Potency [3] was “inactive”, the Potency [1] was “inactive” and the Potency [2] was “inactive”.

With Cc1coc2c1C(=O)C(=O)c1c-2ccc2c1CCCC2(C)C the Potency [1] was 22.4 µM (active) and the Potency [2] was 14.1 µM (active).

In the case of COCCOc1ccc2c(c1)ncn2-c1ccc2cccc(N3CCC(N)CC3)c2n1, the Potency [3] is reported as “inactive”, the Potency [1] is reported as “inactive” and the Potency [2] is reported as “inactive”.

With Cn1cc(-c2[nH]c3cc(NC(=O)[C@H](N)C4CCCCC4)cc4c3c2C=NNC4=O)cn1 the Potency [3] was “inactive”, the Potency [1] was “inactive” and the Potency [2] was “inactive”.

For Cn1c(CNc2ccc(C(=N)N)cc2)nc2cc(C(=O)N(CCC(=O)O)c3ccccn3)ccc21, the Potency [3] was “inactive”, the Potency [1] was “inactive” and the Potency [2] was “inactive”.

For O=C(Nc1nc2cccc(-c3ccc(CN4CCS(=O)(=O)CC4)cc3)n2n1)C1CC1, the Potency [3] was “inactive”, the Potency [1] was “inactive” and the Potency [2] was “inactive”.

In the case of Cc1cc(Nc2nc(N[C@@H](C)c3ccc(F)cc3)c(C#N)cc2F)n[nH]1, the Potency [1] is reported as “inactive”.

In the case of Fc1cc(-c2cccc3ncc(-c4cnn(C5CCNCC5)c4)nc23)cc(F)c1CN1CCOCC1, the Potency [3] is reported as “inactive”, the Potency [1] is reported as “inactive” and the Potency [2] is reported as “inactive”.

For O=C(c1cncc(Br)c1)N1CCC(N2CCCC2)CC1, the Potency [3] was “inactive” and the Potency [2] was “inactive”.

For CC(C)c1noc(N2CCC(COc3ccc(-c4ccc(S(C)(=O)=O)cc4)nc3)CC2)n1, the Potency [3] was “inactive”, the Potency [1] was “inactive” and the Potency [2] was “inactive”.

For COc1cc(C)c(Sc2cnc(NC(=O)c3ccc(CNC(C)C(C)C)cc3)s2)cc1C(=O)N1CCN(C(C)=O)CC1 (configuration not stated), the Potency [3] was “inactive” and the Potency [2] was “inactive”.

With O=C(O)CCCc1c[nH]c2ccccc12 the Potency [3] was “inactive”, the Potency [1] was “inactive” and the Potency [2] was “inactive”.

With O=C(CCCCCCC(=O)Nc1ccc([C@H]2O[C@@H](CSc3nc(-c4ccccc4)c(-c4ccccc4)o3)C[C@@H](c3ccc(CO)cc3)O2)cc1)NO the Potency [1] was 8.91 µM (active).

In the case of Nc1ccccc1NC(=O)c1ccc(CNc2nccc(-c3cccnc3)n2)cc1, the Potency [3] is reported as “inactive”, the Potency [1] is reported as “inactive” and the Potency [2] is reported as “inactive”.

In the case of CCCn1c(=O)c2[nH]c(-c3cnn(Cc4cccc(C(F)(F)F)c4)c3)nc2n(CC)c1=O, the Potency [3] is reported as “inactive”, the Potency [1] is reported as “inactive” and the Potency [2] is reported as “inactive”.

With CCOc1ccccc1OCCNC(C)Cc1ccc(OC)c(S(N)(=O)=O)c1 (configuration not stated) the Potency [3] was “inactive” and the Potency [2] was “inactive”.

In the case of C[C@@H]1COC(Nc2ccc3ncnc(Nc4ccc(OCc5nccs5)c(Cl)c4)c3c2)=N1, the Potency [3] is reported as “inactive”, the Potency [1] is reported as “inactive” and the Potency [2] is reported as “inactive”.
